This is a sample that favours compounds with a hit; in the whole collection about 1.5% have one here.
TrxR1 inh: inhibitors of rat thioredoxin reductase 1 | O89049 | recombinant rTrxR1, NADPH fluorescence consumption, selenite substrate | actives 1% (n = 390,000) | Potency, µM (series often up to 114 µM), without a hit: top-dose activity change, negative = inhibition, actives largely listed as inhibitors; also: potency is read from the fitted curve at half-maximal effect; nearly all actives have a fitted effect of over 65% in size
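Rat TrxR1 (90 nM in the dispensed reagent) was pre-reduced with 400 uM NADPH for 5 min at room temperature, then incubated with compound for 15 min. After 400 uM selenite was added, NADPH fluorescence (Ex 340/Em 450 nm) was followed for 8 min.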
Six1-Eya2 inh: inhibitors of human Six1/Eya2 interaction; Q15475+O00167; AlphaScreen GST-Six1/His-Eya2 binding, biochemical; stronger effect = lower value; activity change, % (concentration not given with the values); actives 0.56% (n = 360,000); in the data active = activity change below about -65%; inconclusive = mostly about -30% to -63%
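Six1/Eya2 binding was read as AlphaScreen signal after compounds were pinned into GST-Six1 plus His-tagged Eya2 (5X stock 250/500 nM) in pH 8.0 Tris/NaCl/TCEP buffer, beads added, then incubated 1 h, 37 C, dark.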
TrxR1 substrate: is turned over as a substrate by rat TrxR1; O89049; purified TrxR1 substrate turnover, NADPH consumption readout; Potency, µM (doses to about 114 µM), for the others: at the highest dose activity change, negative = substrate turnover; actives 0.01% (n = 390,000); also: potency is read from the fitted curve at half-maximal effect; nearly all actives have a fitted effect of over 50% in size
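Rat TrxR1, dispensed at 90 nM, was prereduced with 400 uM NADPH (final) for 5 min at ~22 deg C, then incubated with compound 15 min before 400 uM selenite. A first-read NADPH fluorescence drop versus no-compound background flagged substrates.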
Eya2 inh: inhibitors of human Eya2 phosphatase activity; recombinant Eya2, OMFP fluorescence dephosphorylation (OMFP is methylfluorescein phosphate); Potency, µM (highest dose often 76.9 µM), inactives show at the top dose activity, negative = inhibition, most hits filed as inhibitors; actives 0.006% (n = 330,000); AID 488837; also: potency is read from the fitted curve at half-maximal effect
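Eya2 (0.2 uM) preincubated 10 min at ambient with compound, then OMFP substrate added at 50 uM; 10 min reaction in 50 mM HEPES pH 7.5, 50 mM NaCl, 5 uM MgCl2, 0.05% BSA, 1 mM DTT. Fluorescence read at Ex 485/Em 525 nm.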
GALK inhibitor: galactokinase (human) inhibition; Purified GALK, Kinase-Glo residual ATP luminescence; Potency, µM (top dose mostly 57.5 µM), inactives show at the top dose activity change, negative = inhibition, actives largely listed as inhibitors; actives 0.007% (n = 270,000); AID 1868; also: potency is read from the fitted curve at half-maximal effect
Target sequence (P51570 whole entry, looked up): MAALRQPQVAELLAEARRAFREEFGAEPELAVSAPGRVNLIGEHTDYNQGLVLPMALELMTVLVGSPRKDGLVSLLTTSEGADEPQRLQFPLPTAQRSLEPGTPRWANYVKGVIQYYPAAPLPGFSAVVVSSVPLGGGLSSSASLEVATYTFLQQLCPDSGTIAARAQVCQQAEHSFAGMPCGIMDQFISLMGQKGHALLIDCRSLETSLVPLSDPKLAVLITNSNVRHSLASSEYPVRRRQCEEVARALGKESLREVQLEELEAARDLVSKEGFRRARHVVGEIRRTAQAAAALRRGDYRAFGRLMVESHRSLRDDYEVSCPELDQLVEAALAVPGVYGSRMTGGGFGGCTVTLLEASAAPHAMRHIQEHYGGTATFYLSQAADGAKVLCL
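Human GALK (5 nM) with 35 uM ATP and 100 uM galactose in 20 mM HEPES pH 8.0, 5 mM MgCl2, 60 mM NaCl, 1 mM DTT, 0.01% BSA. After 1 h at room temperature, leftover ATP was read by Kinase-Glo Plus luminescence.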
CtBP-E1A inh: CtBP/E1A binding inhibition; AID 651724; AlphaScreen GST-E1A/His-CtBP binding, 1536-well; stronger effect = lower value; activity change, % (no concentration beside the values); actives 0.49% (n = 340,000); in the data active = activity change below about -65%; inconclusive = mostly about -30% to -63%
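In 5 uL wells, 23 nL compound meets equimolar GST-E1A and His-CtBP (5X stock 125 nM each) for 2 h, 37 °C. Beads (5X, 50 ug/mL) then 1 h, 37 °C, dark.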
Starred values were filed as active, the others as inactive; ? = inconclusive; . = no result given; ! = not confirmed by another sample; [ ] = remark or other dose. Unless noted, calls follow the shape of the dose curve; as a rule, active = well fitted curve in the direction sought with a large enough effect; inconclusive = small, poorly fitted or top-dose-only effect, or another doubt; inactive = no such curve, though single readings can be large; an effect the other way counts as inactive or inconclusive. % is scaled to controls: 0 for no effect and ±100 for the full control effect.

SMILES	TrxR1 inh	Six1-Eya2 inh	TrxR1 substrate	Eya2 inh	GALK inhibitor	CtBP-E1A inh
CC(=O)N1CCN(/[N+]([O-])=N/Oc2ccc([N+](=O)[O-])cc2[N+](=O)[O-])CC1	10µM*	.	-4%	.	.	.
COc1ccc(-c2nc3scc(CCNS(=O)(=O)c4ccc(F)c(C(F)(F)F)c4)n3n2)cc1OC	26%[57.1 µM]	.	1%[57.1 µM]	.	.	.
Cc1cc(C)nc(SCc2ccc(C(=O)N/N=C/c3cccc(O)c3O)cc2)n1	-19%	-95*	-10%	3%	0%	-96*
Cc1cccc(NC(=O)C(Cc2ccccc2)NS(=O)(=O)c2ccc3c(c2)c(=O)n(C)c(=O)n3C)c1 (stereo not given)	41%	.	9%	.	.	.
O=C1C(Cl)=C(NC(=O)c2ccccc2)C(=O)C(Cl)=C1NC(=O)c1ccccc1	0.32µM*	-73*	-17%	-5%	-1%	-11
CCOc1ccc(C2=Nn3c(nnc3-c3ccco3)SC2)cc1	-8%	?	-2%	7%	2%	-29
COc1ccc(C(CCNCc2ccc(N(C)C)cc2)C(C)C)cc1 (stereo not given)	-2%	-67*	-1%	-9%	.	.
NCC(=O)Nc1ccc(Cl)cc1C(=O)c1ccc[nH]1	7%[2.29 µM]	-81*	17%[57.1 µM]	-6%	8%	.
COc1ccc(Cn2c(=O)c3ccccc3n3c(-c4ccc(C)cc4)nnc23)cc1	14%	.	-4%	.	.	.
CCC(Sc1nc2ccccc2c2nc(CCc3c(C)n[nH]c3C)nn12)C(=O)Nc1ccc(OC)cc1 (stereo not given)	14%[57.1 µM]	.	0%[57.1 µM]	.	.	.
C[N+]1=C(/C=C/Nc2ccccc2Cl)C(C)(C)c2ccccc21	-25%	-5	-14%	-1%	1%	9
COc1cc(/C=C2\C(C)=C(C#N)c3nc(N)c(C#N)c(C)c32)ccc1OCC(=O)O	32µM*	-73*	10%	-1%	-7%	-18
NCC1OC(O[C@H]2[C@H](O)[C@@H](OC3C(O)C(N)CC(N)C3OC3OC(CO)C(O)C(O)C3N)O[C@@H]2CO)C(N)C(O)C1O (stereo not given in full)	10%[57.1 µM]	.	8%[57.1 µM]	-6%	.	.
Cc1ccc(Cn2c(C)c(CNC(C)c3ccccc3)c(C(=O)O)c2C)cc1 (stereo not given)	?	.	-9%	.	.	.
Cc1c(C(=O)O/N=C(\N)c2ccccn2)cccc1[N+](=O)[O-]	23%[57.1 µM]	-25	9%[57.1 µM]	4%	9%	-15
N#C/C(=C\c1ccccc1)C(=O)NNS(=O)(=O)c1cccc([N+](=O)[O-])c1	10µM*	6	-2%	5%	.	4
O=S(=O)(CC(CN1CCCC1)N1CCCC1)c1ccc2ccccc2c1 (stereo not given)	8.9µM*	-2	7%	-16%	-4%	-4
Cc1cccc(C(=O)NC(=S)Nc2ccc(N3CCOCC3)cc2)c1	32µM*	-10	-8%	-2%	-4%	-5
Cc1cccc(C)c1OCc1cc(=O)n2c3c(sc2n1)CCCC3	20%	.	19%	.	.	.
CN(C)S(=O)(=O)c1ccc(C(=O)/C=C/c2cccnc2)cc1	8.9µM*	-2	3%[57.1 µM]	-6%	13%	8
O=C(N/N=C/c1cc(Cl)cc([N+](=O)[O-])c1O)c1ccccc1NS(=O)(=O)c1cccs1	-19%	-77*	-13%	-3%	-2%	-1
CCc1ccc(NC(=O)CC2C(=O)N(c3ccc(Cl)cc3)C(=O)N2Cc2ccco2)cc1 (stereo not given)	11%	.	-8%	.	.	.
CC(=O)NC1=CC(=O)c2nonc2C1=O	?	.	7.1µM*	.	.	.
COc1ccc(NC(=O)c2ccc(NC(=O)CCS(=O)(=O)c3cccs3)cc2)cc1Cl	15%	.	3%	.	.	.
CCN(CC)CCCNC(=O)CCCn1c(=O)[nH]c2ccc(Br)cc2c1=O	17%	.	11%[2.29 µM]	.	.	.
SMILES	TrxR1 inh	Six1-Eya2 inh	TrxR1 substrate	Eya2 inh	GALK inhibitor	CtBP-E1A inh
NC(Cc1ccccc1)c1csc(Nc2ccc(C(=O)NCCCO)cn2)n1 (stereo not given)	.	-66*	.	.	.	-82*
O=C1CC(Nc2ccc(N3CCOCC3)cc2)C(=O)N1c1ccccc1F (stereo not given)	79µM*	-5	2%	-12%	1%	0
CCN(CC)c1ccc(/C=C2\C(=O)N(c3nnc(C)c(=O)[nH]3)N=C2C)cc1	-3%	-92*	-4%	2%	-4%	-92*
Cc1cc(O)cc(O)c1C(=O)Cc1ccccc1	-18%	14	-14%	1%	1%	-4
CN(C(=O)Cn1c(=O)n(Cc2ccc(C(=O)NCc3ccc4c(c3)OCO4)cc2)c(=O)c2ccccc21)c1ccccc1	25%	.	8%	.	.	.
Cc1cccc(CCNC(=O)CCc2c(C)nc3c4c(C)cc(C)nc4nn3c2C)c1	?	.	18%	.	.	.
O=C(O)c1cc(N=Nc2c(O)ccc3ccccc23)cc(C(=O)O)c1	-15%	-8	-14%	-3%	-5%	-10
COC(=O)c1cc(NC(=O)c2nn(C)c3c2COc2ccccc2-3)cc(C(=O)OC)c1	6%	.	2%	.	.	.
CC(NNC(=S)N1CCN(c2ccccn2)CC1)c1nccc2ccccc12 (stereo not given)	11%[11.4 µM]	-92*	13%[57.1 µM]	.	.	3
N#Cc1c(SCC(=O)Nc2ccc(C(F)(F)F)cc2)sc2c(O)cc(=O)[nH]c12	4%	-2	-8%	-1%	-3%	-5
O=C1/C(=C/N(C(=O)c2ccco2)c2ccc(Cl)cc2)Sc2ccccc21	40µM*	1	-7%	-6%	5%	-8
Cc1ccc(NC(=O)COc2ccccc2C(=O)Nc2ccccc2)cc1	3%	.	-4%	.	.	.
O=C(CN1CCN(S(=O)(=O)c2ccc(F)cc2)CC1)c1ccc(O)c(O)c1	-66%	-10	-11%[57.1 µM]	-8%	0%	-9
CCc1ccc(OCC(=O)Nc2cc(-c3nc4cc(C)ccc4o3)ccc2C)cc1	28%	.	17%	.	.	.
O=C(O)COc1ccc2c(c1)O/C(=C\c1ccco1)C2=O	45µM*	?	-1%	8%	.	-22
CCCCNC(=O)C1CCN(c2nc3ccc(C)cc3[nH]2)CC1	20%[57.1 µM]	.	8%[57.1 µM]	.	.	.
O=C(c1cc2cc(Cl)ccc2[nH]1)N1CCN(C(=O)c2ccco2)CC1	50µM*	2	5%	-6%	0%	.
COc1ccc2ccccc2c1/C=N/NC(=O)c1sc(N)c(C#N)c1C	7%	-7	4%	-1%	2%	-2
O=Cc1[nH]c2ccccc2c1N(C(=O)CCl)c1ccccc1	3.5µM*	2	6%[57.1 µM]	-8%	3%	-3
CC1(C)CC(=O)C2=C(C1)N(c1ccccc1)C(N)=C(C#N)C2c1ccccc1 (stereo not given)	-24%[57.1 µM]	10	1%[57.1 µM]	3%	-6%	-1
O=C1CCCN1CCCNC(=S)Nc1ccc(Br)cc1Cl	40µM*	-11	10%[0.0914 µM]	6%	0%	.
Cc1ccc(Nc2c(-c3ccc(C)o3)nc3ccccn23)cc1	?	.	114%	.	.	.
O=C1c2oc3ccccc3c(=O)c2C(c2ccccc2)N1Cc1ccc2c(c1)OCO2 (stereo not given)	19%[57.1 µM]	.	2%[57.1 µM]	.	.	.
CCOC(=O)c1ccccc1NC(=O)N1CCC(N2CCN(Cc3ccccc3)C(=O)C2=O)CC1	6%[57.1 µM]	.	-3%[57.1 µM]	.	.	.
CN(C(=O)CSc1nncn2c1cc1occc12)c1ccccc1	-4%	.	-1%	.	.	.
COCCn1nnnc1C(c1cc2cc(C)ccc2[nH]c1=O)N1CCCCCC1 (stereo not given)	4.5µM*	-1	6%	6%	0%	0
O=C1c2ccccc2NC(c2ccc(Br)o2)N1O (stereo not given)	?	.	-8%	0%	.	.
